{"source": "the antibiotic and cytotoxicity screens of Wong et al. (2023)", "note": "The campaign covered roughly 39,000 compounds. About 3,300 (8.5%) were called active. The sample as a whole holds a higher share of actives than the screen did."}
{"test_system": "HepG2", "experiment": "cytotoxicity call (relative viability < 0.9)", "conditions": "10 µM"}
{"smiles": "CC(C)NC(=O)N(C)C[C@@H]1Oc2ccc(NC(=O)CCN3CCOCC3)cc2C(=O)N([C@@H](C)CO)C[C@@H]1C", "cytotoxicity call": "inactive"}
{"smiles": "OC[C@@H](O)[C@@H](O)CO", "cytotoxicity call": "inactive"}
{"smiles": "C[C@@H]1CCCCO[C@@H](CN(C)S(=O)(=O)c2cccs2)[C@@H](C)CN([C@@H](C)CO)C(=O)c2cc(NC(=O)c3ccccc3)ccc2O1", "cytotoxicity call": "inactive"}
{"smiles": "C[C@@H]1CN([C@@H](C)CO)C(=O)c2cc(NC(=O)Nc3ccc(C(F)(F)F)cc3)ccc2O[C@@H](C)CCCCO[C@H]1CN(C)Cc1ccncc1", "cytotoxicity call": "inactive"}
{"smiles": "CCS(=O)(=O)N1CC[C@]2(CC1)CN(Cc1ccc3c(c1)OCO3)[C@@H](CO)c1[nH]c3cc(ccc3c12)OC", "cytotoxicity call": "inactive"}
{"smiles": "O=c1[nH]c(=O)n(C2CC(O)C(CO)O2)cc1F", "note": "(configuration not stated)", "cytotoxicity call": "active"}
{"smiles": "COc1ccc(COCC23Oc4ccccc4[C@H]([C@H]2COC(=O)NCCCCCC(=O)NO)n2c(c4c(c(C(C)=O)c2=O)C(=O)N(C)C4=O)N3C)cc1", "cytotoxicity call": "inactive"}
{"smiles": "COc1ccccc1NC(=O)N(C)C[C@@H]1OCc2ccccc2-c2c(n(C)c3ccccc23)C(=O)N([C@H](C)CO)C[C@H]1C", "cytotoxicity call": "inactive"}
{"smiles": "C[C@H](CO)N1C[C@H](C)[C@H](CN(C)C(=O)Nc2ccc(C(F)(F)F)cc2)Oc2c(NC(=O)NC3CCCCC3)cccc2C1=O", "cytotoxicity call": "active"}
{"smiles": "Cc1ccc(S(=O)(=O)N(C)C[C@@H]2OCCCC[C@H](C)Oc3ccc(NC(=O)c4ccccc4)cc3C(=O)N([C@H](C)CO)C[C@@H]2C)cc1", "cytotoxicity call": "inactive"}
{"smiles": "C[C@@H]1CN([C@@H](C)CO)C(=O)Cc2cc(NC(=O)Cc3ccccc3)ccc2O[C@@H]1CN(C)Cc1ccc(-c2ccccc2)cc1", "cytotoxicity call": "active"}
{"smiles": "C[C@@H]1CN([C@@H](C)CO)C(=O)c2cc(NC(=O)CCCN(C)C)ccc2O[C@H]1CN(C)C(=O)Nc1ccc(F)cc1", "cytotoxicity call": "inactive"}
{"smiles": "C[C@@H]1CCCCO[C@H](CN(C)Cc2ccc3c(c2)OCO3)[C@@H](C)CN([C@H](C)CO)C(=O)c2cc(NC(=O)Cc3ccccc3)ccc2O1", "cytotoxicity call": "inactive"}
{"smiles": "CCN(CC)CCOc1ccc2c(c1)C(=O)c1cc(OCCN(CC)CC)ccc1-2", "cytotoxicity call": "active"}
{"smiles": "CO[C@@H]1CN(C)C(=O)c2cc(NC(=O)C3CCCC3)ccc2OC[C@@H](C)N(C(=O)Nc2ccc(C(F)(F)F)cc2)C[C@H]1C", "cytotoxicity call": "inactive"}
{"smiles": "Cn1nnc(NCc2ccccc2)n1", "cytotoxicity call": "inactive"}
{"smiles": "C[C@H](CO)N1C[C@H](C)[C@@H](CN(C)C(=O)Nc2ccc(C(F)(F)F)cc2)OCCCC[C@H](C)Oc2ccc(N(C)C)cc2C1=O", "cytotoxicity call": "inactive"}
{"smiles": "NC(=O)N1Cc2nccn2C[C@H](Cn2cncn2)C1", "cytotoxicity call": "inactive"}
{"smiles": "COc1ccc(NC(=O)Nc2ccc3c(c2)C(=O)N([C@H](C)CO)C[C@H](C)[C@H](CN(C)Cc2ccc4c(c2)OCO4)OCCCC[C@H](C)O3)cc1", "cytotoxicity call": "active"}
{"smiles": "COc1ccc(NC(=O)N(C)C[C@H]2Oc3c(NC(=O)Nc4cccc5ccccc45)cccc3C(=O)N([C@H](C)CO)C[C@@H]2C)cc1", "cytotoxicity call": "inactive"}
{"smiles": "CCS(=O)(=O)NCC[C@H]1CC[C@@H](NS(=O)(=O)c2ccccc2C)[C@H](CO)O1", "cytotoxicity call": "inactive"}
{"smiles": "C[C@H]1CN([C@@H](C)CO)C(=O)Cc2cc(NS(=O)(=O)c3ccccc3)ccc2O[C@H]1CN(C)Cc1ccc2c(c1)OCO2", "cytotoxicity call": "inactive"}
{"smiles": "CC(C)(C)c1nc(-c2cccc(NS(=O)(=O)c3c(F)cccc3F)c2F)c(-c2ccnc(N)n2)s1", "cytotoxicity call": "inactive"}
{"smiles": "N=C(N)SCCN1C(=O)c2ccccc2C1=O", "cytotoxicity call": "inactive"}
{"smiles": "CNCCCC12CCC(c3ccccc31)c1ccccc12.Cl", "cytotoxicity call": "active"}
{"smiles": "C[C@H]1CN([C@@H](C)CO)C(=O)c2cccc(NC(=O)Nc3ccc4c(c3)OCO4)c2O[C@@H]1CN(C)Cc1ccc(Oc2ccccc2)cc1", "cytotoxicity call": "inactive"}
{"smiles": "C[C@H](CO)N1C[C@H](C)[C@@H](CN(C)Cc2ccc(Cl)c(Cl)c2)Oc2c(NS(=O)(=O)c3ccccc3)cccc2C1=O", "cytotoxicity call": "active"}
{"smiles": "CC(C)(C)[S@](=O)N1Cc2cc(C(=O)NCc3ccc4c(c3)OCO4)nc(-c3cccc(-c4cccnc4)c3)c2[C@@H]1CCO", "cytotoxicity call": "inactive"}
{"smiles": "C[C@@H]1CN([C@@H](C)CO)C(=O)c2cc(NC(=O)c3ccncc3)ccc2O[C@@H](C)CCCCO[C@H]1CN(C)C(=O)C1CCCCC1", "cytotoxicity call": "inactive"}
{"smiles": "Cc1ccc(S(=O)(=O)Nc2ccc3c(c2)C(=O)N([C@H](C)CO)C[C@H](C)[C@H](CN(C)Cc2ccc4c(c2)OCO4)OCCCC[C@H](C)O3)cc1", "cytotoxicity call": "active"}
{"smiles": "COCC(=O)Nc1ccc2c(c1)C(=O)N(C)[C@H]1CC[C@@H](CC(=O)N3CCc4ccccc4C3)O[C@H]1CO2", "cytotoxicity call": "inactive"}
{"smiles": "C[C@@H]1CN([C@H](C)CO)C(=O)CCCn2cc(nn2)CO[C@@H]1CN(C)C(=O)C1CC1", "cytotoxicity call": "inactive"}
{"smiles": "O=C(C[C@@H]1C=C[C@@H](NC(=O)c2cccnc2)[C@H](CO)O1)NCCN1CCCCC1", "cytotoxicity call": "inactive"}
{"smiles": "C[C@H](CO)N1C[C@H](C)[C@H](CN(C)C(=O)Nc2cccc3ccccc23)Oc2ncc(-c3cccc(F)c3)cc2C1=O", "cytotoxicity call": "inactive"}
{"smiles": "COC(=O)Cc1c(C)[nH]c2ncnn2c1=O", "cytotoxicity call": "inactive"}
{"smiles": "C[C@@H]1CCCCO[C@H](CN(C)C(=O)NC2CCCCC2)[C@H](C)CN([C@H](C)CO)C(=O)c2cc(NS(=O)(=O)c3ccc(Cl)cc3)ccc2O1", "cytotoxicity call": "active"}
{"smiles": "O=C(C[C@@H]1CC[C@H]2[C@@H](COC[C@H](O)CN2C(=O)Nc2ccc(Cl)cc2)O1)NCCc1ccncc1", "cytotoxicity call": "inactive"}
{"smiles": "CCN(CC)CCNc1ccc(COc2cccc(/C=C(C)/C=C/C(=O)NO)c2)c2sc3ccccc3c(=O)c12", "cytotoxicity call": "inactive"}
{"smiles": "Cc1cccn2c(=O)c3cc(S(=O)(=O)c4ccc(Br)cc4)c(=N)n(CCCN4CCOCC4)c3nc12", "cytotoxicity call": "inactive"}
{"smiles": "C[C@H]1CN([C@@H](C)CO)S(=O)(=O)c2ccc(C#Cc3ccc(F)cc3)cc2O[C@@H]1CN(C)C(=O)CN(C)C", "cytotoxicity call": "inactive"}
{"smiles": "CCc1cc(=O)oc2c(C)c(O[C@@H]3O[C@H](CO)[C@@H](O)[C@H](O)[C@H]3O)ccc12", "cytotoxicity call": "inactive"}
{"smiles": "O=C(C[C@H]1C=C[C@@H](NS(=O)(=O)c2ccccc2)[C@H](CO)O1)NCc1ccncn1", "cytotoxicity call": "inactive"}
{"smiles": "O=C1O[C@H](c2ccccc2)[C@H](c2ccccc2)N2[C@H]1[C@@H](C(=O)N1CCN(c3ncccn3)CC1)[C@]1(C(=O)Nc3ccc(C#CC4(O)CCCCCC4)cc31)[C@H]2c1ccc(OCCO)cc1", "cytotoxicity call": "inactive"}
{"smiles": "C[C@H](CO)N1C[C@H](C)[C@@H](CN(C)S(=O)(=O)c2ccc(Cl)cc2)OCc2ccccc2-c2c(n(C)c3ccccc23)C1=O", "cytotoxicity call": "inactive"}
{"smiles": "C[C@@H]1CN([C@@H](C)CO)C(=O)c2cc(NS(=O)(=O)c3cn(C)cn3)ccc2O[C@@H](C)CCCCO[C@H]1CN(C)C(=O)c1ccncc1", "cytotoxicity call": "inactive"}
{"smiles": "C[C@@H]1CN([C@@H](C)CO)C(=O)c2cc(N(C)C)ccc2O[C@@H](C)CCCCO[C@H]1CN(C)C(=O)Nc1cccc2ccccc12", "cytotoxicity call": "inactive"}
{"smiles": "COc1ccc(NC(=O)N(C)C[C@@H]2OCCCC[C@@H](C)Oc3ccc(NS(=O)(=O)c4cccs4)cc3C(=O)N([C@@H](C)CO)C[C@H]2C)cc1", "cytotoxicity call": "inactive"}
